Laboratory results: the supplement of paper PMC8183993
Counter-ions that a name gives are not always drawn. ± gives the standard deviation of the averaged measurements. Over roughly 3,100 compounds, “mean cytoplasmic OPP incorporation (global translation) relative to DMSO” has its median near 100; the lowest 2% begin near 56. The entries come from a sample that favours the lowest values as a whole.

What follows are compounds tested on U2OS (assay: mean cytoplasmic OPP incorporation (global translation) relative to DMSO (% of DMSO); higher = more protein synthesis). Details: 10 µM; 24 h.
Experimental: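 Primary image-based screen in U2OS cells: compounds at 10 uM for 24 h, then a 1 h o-propargyl-puromycin (OPP) pulse, click labelling, and high-throughput microscopy. Mean cytoplasmic OPP intensity and nuclei count were normalised to DMSO wells within each plate (DMSO = 100) and averaged over triplicate plates.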

SMILES	mean cytoplasmic OPP incorporation
CC(=O)O[C@H]1C[C@H](O[C@H]2[C@@H](O)C[C@H](O[C@H]3[C@@H](O)C[C@H](O[C@H]4CC[C@@]5(C)[C@H](CC[C@@H]6[C@@H]5C[C@@H](O)[C@]5(C)[C@@H](C7=CC(=O)OC7)CC[C@]65O)C4)O[C@@H]3C)O[C@@H]2C)O[C@H](C)[C@H]1O[C@@H]1O[C@H](CO)[C@@H](O)[C@H](O)[C@H]1O [Lanatoside C]	27.8
C[C@]12CC[C@H](O)C[C@@H]1CC[C@@H]1[C@@H]2CC[C@]2(C)C(=O)CC[C@@H]12	95.2
C[C@]12CC[C@H](O)C[C@H]1CC[C@@H]1[C@@H]2C[C@@H](O)[C@]2(C)[C@@H](C3=CC(=O)OC3)CC[C@]12O [Digoxigenin]	32
C[C@]12CC[C@@H](O)C[C@@H]1CC[C@@H]1[C@@H]2CC[C@]2(C)C(=O)CC[C@@H]12 [Androsterone]	97.1
C[C@]12CC[C@@H](O)C[C@H]1CC[C@@H]1[C@@H]2CC[C@]2(C)C(=O)CC[C@@H]12 [3-alpha-Hydroxy-5-beta-androstan-17-one]	89.8
C[C@]12CC[C@H](O)C[C@H]1CC[C@@H]1[C@@H]2CC[C@]2(C)[C@@H](C3=CC(=O)OC3)CC[C@]12O [Digitoxigenin]	26.3
CC(=O)[C@H]1CC[C@H]2[C@@H]3CC[C@H]4C[C@H](O)CC[C@]4(C)[C@H]3C(=O)C[C@]12C [Alfaxalone]	102
C[C@]12CC[C@H](O)C[C@@H]1CC[C@@H]1[C@@H]2CC[C@]2(C)C(=O)CC[C@@H]12 [Epiandrosterone]	90.1
CN(C)CCN(C)CCc1ccc(Cl)c(Cl)c1 [BD 1047 dihydrobromide]	105
CN(C(=O)Cc1ccc(Cl)c(Cl)c1)[C@H](CN1CCCC1)c1ccccc1 [ICI-199,441 hydrochloride]	111
CCCN(CCC)[C@@H]1CCc2c(OC)cccc2[C@@H]1C [(+)-UH 232 maleate]	102
NC(C(=O)O)c1nn[nH]n1 (racemic) [(RS)-(Tetrazol-5-yl)glycine]	102
CC1(C)[C@@H](O)C[C@H]2[C@](C)(O)[C@@H]3CC[C@@H]4[C@@H](O)[C@@]3(C[C@@H](O)[C@@]21O)C[C@@]4(C)O [Grayanotoxin III]	102
Clc1ccc(C2=CCCC3CCC2N3)cn1 (stereo unspecified) [UB 165 fumarate]	97.7
CCC(Oc1ccc(Cl)cc1)C(=O)OC1C[C@H]2CC[C@@H](C1)N2C (stereo partly specified) [SM-21 maleate]	106
N=C(NCc1ccc(Cl)cc1)SCCCc1c[nH]cn1 [Clobenpropit dihydrobromide]	95.4
CC(N)Cc1cnc[nH]1 (stereo unspecified)	101
C=CCN1CC[C@]2(C)c3cc(O)ccc3C[C@H]1C2C (single isomer, unassigned; (+))	105
COc1ccc(C(=O)O[C@H]2CC[C@@]3(C)[C@@H]4CC[C@H]5[C@]6(O)C[C@H](O)[C@@]7(O)[C@@H](CN8C[C@@H](C)CC[C@H]8[C@@]7(C)O)[C@]6(O)C[C@@]53O[C@]24O)cc1OC [Veratridine]	108

SMILES	mean cytoplasmic OPP incorporation
COc1ccc2[nH]cc(C3=CCNCC3)c2c1	101
CC(C)(Cc1c[nH]c2ccc(Cl)cc12)NCCOc1ccccc1OCC1CC1	55.1
Cn1cc(C(=O)C(=O)N[C@H]2CN3CCC2CC3)c2ccccc21	99.4
OC(Cc1ccncc1)C(Cl)(Cl)Cl (stereo unspecified)	104
C=C(C)CN1CC[C@@]23c4c5ccc(O)c4O[C@H]2c2[nH]c4ccccc4c2C[C@]3(O)C1C5 [SDM25N hydrochloride]	95.8
O=Cc1cn(Cc2ccc(Cl)cc2)c2ccccc12 [Oncrasin 1]	83.4
CN1C(=O)[C@]23CC4=CC=C[C@H](O)[C@H]4N2C(=O)[C@@]1(CO)SS3 [Gliotoxin]	33.6
CCC[C@@H]1CC2=CC(=O)CC[C@]2(C)[C@H]2CC[C@@]3(C)[C@@H](CC[C@@]3(O)CCC(=O)O)[C@H]12	96.1
Oc1ccc2c3c1O[C@H]1c4c(c5ccccc5n4Cc4ccccc4)C[C@@]4(O)C(C2)N(CC2CC2)CC[C@]314 [N-Benzylnaltrindole hydrochloride]	111
Cc1nc(N)sc1CCN [Amthamine dihydrobromide]	107
C[C@@H]1O[C@@H](O[C@H]2C[C@@H](O)[C@]3(CO)[C@H]4[C@H](O)C[C@]5(C)[C@@H](C6=CC(=O)OC6)CC[C@]5(O)[C@@H]4CC[C@]3(O)C2)[C@H](O)[C@H](O)[C@H]1O [Ouabain]	47 ± 1.8
Cc1ncc(CN2CC=C(c3ccccc3)CC2)c(N)n1	101
CC(CN)CC(=O)O (stereo unspecified) [3-Methyl-GABA]	102
CC1(C)[C@H](C(=O)O[C@H](C#N)c2cccc(Oc3ccccc3)c2)[C@@H]1C=C(Br)Br [Deltamethrin]	101
O=C1NC(=O)c2c1c1c3ccccc3n3c1c1c2c2ccccc2n1[C@H]1CC[C@@H]3O1	91.2
O=C(O)C1=CCCN(CCOC(c2ccc(C(F)(F)F)cc2)c2ccc(C(F)(F)F)cc2)C1 [CI 966 hydrochloride]	97.6
COc1cc(N)c(Cl)cc1C(=O)NC1CN2CCC1CC2 (stereo unspecified) [Zacopride hydrochloride]	104
C[CH2][Hg][S]c1ccccc1C(=O)[O-].[Na+] [Thimerosal]	15.5
O=C(O)/C=C/CO [trans-4-Hydroxycrotonic acid]	105

SMILES	mean cytoplasmic OPP incorporation
C[C@@H]1C[C@@H]([C@H](O)CC2CC(=O)NC(=O)C2)C(=O)[C@@H](C)C1 [Cycloheximide]	52.1 ± 35
CC[N+](CC)(CCCNC1=CC(=O)C(NCCC[N+](CC)(CC)Cc2ccccc2)=CC1=O)Cc1ccccc1 [Benzoquinonium dibromide]	101
O=C1CSC(c2ccccc2Cl)c2cc(Cl)ccc2N1 (stereo unspecified)	101
CCOC(=O)c1ncn2c1CN(C)C(=O)c1cc(N=[N+]=[N-])ccc1-2	91.9
Cn1c2c(c3ccccc31)CCNCC2	97.4
Fc1ccc(C(OCCN2CCN(C/C=C/c3ccccc3)CC2)c2ccc(F)cc2)cc1	102
CCCOc1ccc2[nH]cc(C3=CCNCC3)c2n1	103
C[C@@H]1CC[C@@]2(OC1)O[C@H]1C[C@H]3[C@@H]4CC=C5C[C@@H](O[C@@H]6O[C@H](CO)[C@@H](O[C@@H]7O[C@@H](C)[C@H](O)[C@@H](O)[C@H]7O)[C@H](O)[C@H]6O[C@@H]6O[C@@H](C)[C@H](O)[C@@H](O)[C@H]6O)CC[C@]5(C)[C@H]4CC[C@]3(C)[C@H]1[C@@H]2C [Dioscin (Collettiside III)]	50.2
CC(=O)O[C@H]1CC[C@@]2(C)C(=CC[C@@H]3[C@@H]2CC[C@]2(C)C(=O)CC[C@@H]32)C1 [Dehydroisoandosterone 3-acetate]	83.5
C=CCN1C[C@H](C)N([C@H](c2ccc(C(=O)N(CC)CC)cc2)c2cccc(O)c2)C[C@H]1C	111
O=C1/C(=C/c2ccccc2)C[C@@]2(O)[C@H]3Cc4ccc(O)c5c4[C@@]2(CCN3CC2CC2)[C@H]1O5 [BNTX maleate]	34.8
Oc1ccc2c3c1O[C@H]1c4[nH]c5c(c4C[C@@]4(O)[C@@H](C2)N(CC2CC2)CC[C@]314)C[C@@]1(O)[C@H]2Cc3ccc(O)c4c3[C@@]1(CCN2CC1CC1)[C@H]5O4 [nor-Binaltorphimine dihydrochloride]	102
O=C1CC[C@@]2(O)[C@H]3Cc4ccc(O)c5c4[C@@]2(CCN3CC2CC2)[C@H]1O5 [Naltrexone hydrochloride dihydrate]	108
NCC(CS(=O)(=O)O)c1ccc(Cl)cc1 (stereo unspecified) [Saclofen]	104
C[C@@H]1O[C@@H](O[C@@H]2C=C3CC[C@@H]4[C@H](CC[C@]5(C)[C@@H](c6ccc(=O)oc6)CC[C@]45O)[C@@]3(C)CC2)[C@H](O)[C@H](O)[C@H]1O [Proscillaridin A]	17.5
Cc1ccc2cc3c(ccc4ccccc43)c3c2c1CC3 [3-Methylcholanthrene]	114
O=C(O)CCC(CP(=O)(O)O)C(=O)O (stereo unspecified) [PMPA (NAALADase inhibitor)]	105
CCOc1cncc(/C=C/CCNC)c1 [TC 2559 difumarate]	97.5
